Data taken from PubChem BioAssay AID588763 (NMMLSC, 2011).
Measured potencies and affinities stand elsewhere. Activity calls are given as the source filed them. No rule for the calls is given here.

Each compound was assayed against Beta-2 adrenergic receptor (Homo sapiens) (UniProt P07550) (assay: ADRB2 activation measured by internalization – cell-based, FAP fluorogen, flow cytometry, cherry pick 1, dose response (AID 588763)). Conditions: AM2.2-beta2AR cells, 90 min; series mostly up to 33 µM.
Chain of Beta-2 adrenergic receptor (Homo sapiens) (P07550 whole entry, looked up): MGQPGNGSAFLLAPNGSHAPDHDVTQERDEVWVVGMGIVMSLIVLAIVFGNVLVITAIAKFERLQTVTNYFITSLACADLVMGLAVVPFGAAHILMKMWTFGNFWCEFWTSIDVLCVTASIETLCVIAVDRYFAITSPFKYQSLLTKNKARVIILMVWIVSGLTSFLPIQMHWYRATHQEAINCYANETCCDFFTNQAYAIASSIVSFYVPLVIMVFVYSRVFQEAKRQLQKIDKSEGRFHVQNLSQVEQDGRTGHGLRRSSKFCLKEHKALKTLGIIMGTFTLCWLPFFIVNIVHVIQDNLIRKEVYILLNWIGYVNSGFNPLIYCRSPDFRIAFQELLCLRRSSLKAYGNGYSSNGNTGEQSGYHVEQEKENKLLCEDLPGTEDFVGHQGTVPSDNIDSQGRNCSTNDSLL

SMILES	outcome
CCCCn1c(=N)n(CC(=O)c2ccc(Br)s2)c2ccccc21	inactive
COc1ccccc1C(=O)Nc1ccc(S(=O)(=O)N2CCCCC2c2cccnc2)cc1 (stereo unspecified)	inactive
C=CCn1c(CCNC(=O)c2cccs2)nnc1SCC(=O)Nc1cccc(Cl)c1C	inactive
O=C(Nc1ccccc1C(=O)O)c1cccc(N2C(=O)c3ccccc3C2=O)c1	inactive
CSc1ccc(CCNC(=O)C2CCN(c3nnc(-n4cccc4)s3)CC2)cc1	inactive
CC(NC(=O)c1cc(COc2ccc3ncccc3c2)on1)c1ccc(F)cc1 (stereo unspecified)	inactive
COc1ccc(-c2nc(NC(=O)c3cc(C(C)(C)C)nn3C)sc2C)cc1	inactive
COc1ccc(-n2nc3c(N4CCC(C(=O)NCc5cccc(C)c5)CC4)nnc(C)c3c2C)cc1	inactive
Cc1ccc(NC(=O)c2cc(N3C(=O)C=CC3=O)ccc2N2CCOCC2)cc1	inactive
CCOc1ccccc1CNC(=O)C1CCN(c2nnc(C)c3c(C)n(-c4ccc(C)cc4)nc23)CC1	inactive
CC(C)CNc1ncnc2c1sc1nc(N3CCOCC3)c3c(c12)CC(C)(C)OC3	inactive
Cc1cccc(CN2CCC(Oc3ccc(C(=O)N4CCCCC4)cc3)CC2)c1	inactive
c1ccc(-c2nnc(SCc3nc4ccccc4[nH]3)n2Cc2ccco2)cc1	inactive
NS(=O)(=O)c1ccc(NC(=O)c2cccc(N3C(=O)c4ccccc4C3=O)c2)cc1	inactive
O=C(Cn1nnc(-c2ccccc2)n1)Nc1ccccc1N1CCOCC1	inactive
COc1ccc(NC(=O)Cn2nnc(-c3ccc(CN4CCOCC4)cc3)n2)c(OC)c1	inactive
